Results as given in ChEMBL document CHEMBL1961873, “Compounds: GSK PKIS; Assays: Nanosyn kinase panel” (2012).

Tests used:
[1] = biological target: Sphingosine kinase 1 (Homo sapiens) (UniProt Q9NYA1); settings: at 1 µM;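 further: mean SPHK1 inhibition value reported from the GSK PKIS kinase panel screen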
[2] = biological target: T1, Sphingosine kinase 2 (Homo sapiens) (UniProt Q9NRA0); settings: at 0.1 µM
T1 sequence (whole entry): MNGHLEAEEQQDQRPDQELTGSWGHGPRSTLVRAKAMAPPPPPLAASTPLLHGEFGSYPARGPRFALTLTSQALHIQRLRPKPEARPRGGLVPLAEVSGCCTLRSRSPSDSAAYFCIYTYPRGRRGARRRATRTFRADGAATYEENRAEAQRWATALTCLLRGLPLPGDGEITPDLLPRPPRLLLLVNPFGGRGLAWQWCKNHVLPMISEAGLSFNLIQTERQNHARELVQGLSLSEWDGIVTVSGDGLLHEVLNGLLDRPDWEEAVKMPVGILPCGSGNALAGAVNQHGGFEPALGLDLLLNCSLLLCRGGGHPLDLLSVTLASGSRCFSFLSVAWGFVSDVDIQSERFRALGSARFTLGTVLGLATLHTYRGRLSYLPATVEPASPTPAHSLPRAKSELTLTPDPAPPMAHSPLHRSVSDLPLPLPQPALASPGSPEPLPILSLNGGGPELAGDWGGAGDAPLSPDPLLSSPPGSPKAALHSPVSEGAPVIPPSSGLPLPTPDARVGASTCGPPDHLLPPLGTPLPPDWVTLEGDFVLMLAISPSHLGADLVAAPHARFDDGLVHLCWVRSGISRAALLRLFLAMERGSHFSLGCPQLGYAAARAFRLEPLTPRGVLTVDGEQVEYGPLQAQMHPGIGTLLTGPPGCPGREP

[3] = biological target: T1, Sphingosine kinase 2 (Homo sapiens); settings: at 1 µM
[4] = biological target: Casein kinase II subunit alpha (Homo sapiens) (UniProt P68400); settings: at 0.1 µM
[5] = biological target: Casein kinase II subunit alpha (Homo sapiens) (UniProt P68400); settings: at 1 µM
[6] = biological target: T2, Inhibitor of nuclear factor kappa-B kinase subunit alpha (Homo sapiens) (UniProt O15111); settings: at 0.1 µM
T2 sequence (whole entry): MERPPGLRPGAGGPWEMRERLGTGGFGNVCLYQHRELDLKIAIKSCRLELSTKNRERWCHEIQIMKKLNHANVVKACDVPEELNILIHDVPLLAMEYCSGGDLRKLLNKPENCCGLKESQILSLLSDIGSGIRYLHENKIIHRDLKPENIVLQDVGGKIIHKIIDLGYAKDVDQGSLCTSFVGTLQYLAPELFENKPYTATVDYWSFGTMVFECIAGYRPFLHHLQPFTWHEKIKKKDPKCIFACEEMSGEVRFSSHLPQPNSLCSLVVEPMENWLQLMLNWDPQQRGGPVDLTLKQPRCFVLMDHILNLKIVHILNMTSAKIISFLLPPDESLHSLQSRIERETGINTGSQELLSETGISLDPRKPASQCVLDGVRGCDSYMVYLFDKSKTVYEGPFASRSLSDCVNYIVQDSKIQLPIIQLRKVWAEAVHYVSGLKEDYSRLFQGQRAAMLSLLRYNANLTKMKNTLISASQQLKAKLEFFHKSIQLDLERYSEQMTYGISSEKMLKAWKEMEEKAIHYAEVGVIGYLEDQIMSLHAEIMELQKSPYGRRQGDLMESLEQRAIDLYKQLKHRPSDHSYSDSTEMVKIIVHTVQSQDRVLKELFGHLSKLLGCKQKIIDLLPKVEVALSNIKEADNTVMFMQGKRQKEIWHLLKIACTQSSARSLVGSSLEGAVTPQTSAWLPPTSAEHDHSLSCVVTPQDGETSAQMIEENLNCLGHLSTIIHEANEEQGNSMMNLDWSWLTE

[7] = biological target: T2, Inhibitor of nuclear factor kappa-B kinase subunit alpha (Homo sapiens); settings: at 1 µM
[8] = biological target: T3, Inhibitor of nuclear factor kappa-B kinase subunit beta (Homo sapiens) (UniProt O14920); settings: at 0.1 µM
T3 sequence (whole entry): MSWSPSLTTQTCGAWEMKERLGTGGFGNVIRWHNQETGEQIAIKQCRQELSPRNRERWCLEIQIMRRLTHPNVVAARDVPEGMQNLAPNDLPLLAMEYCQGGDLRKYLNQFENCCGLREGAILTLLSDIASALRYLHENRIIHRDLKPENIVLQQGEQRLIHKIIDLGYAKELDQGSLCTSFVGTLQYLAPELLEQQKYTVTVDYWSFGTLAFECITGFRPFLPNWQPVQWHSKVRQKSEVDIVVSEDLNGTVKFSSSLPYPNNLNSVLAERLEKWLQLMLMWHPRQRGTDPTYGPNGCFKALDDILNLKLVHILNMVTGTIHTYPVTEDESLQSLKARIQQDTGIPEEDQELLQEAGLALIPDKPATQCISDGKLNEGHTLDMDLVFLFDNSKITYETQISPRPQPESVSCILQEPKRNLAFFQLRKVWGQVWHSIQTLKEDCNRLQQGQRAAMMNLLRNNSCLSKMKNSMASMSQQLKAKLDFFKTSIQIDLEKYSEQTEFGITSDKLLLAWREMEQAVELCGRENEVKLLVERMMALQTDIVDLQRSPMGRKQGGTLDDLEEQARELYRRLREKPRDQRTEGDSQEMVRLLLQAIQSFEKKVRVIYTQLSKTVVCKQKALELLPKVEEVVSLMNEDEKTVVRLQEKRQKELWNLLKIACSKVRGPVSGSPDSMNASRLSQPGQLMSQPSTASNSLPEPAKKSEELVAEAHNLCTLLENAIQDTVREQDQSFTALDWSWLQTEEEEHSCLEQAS

[9] = biological target: T3, Inhibitor of nuclear factor kappa-B kinase subunit beta (Homo sapiens); settings: at 1 µM
[10] = biological target: T4, Inhibitor of nuclear factor kappa-B kinase subunit epsilon (Homo sapiens) (UniProt Q14164); settings: at 0.1 µM
T4 sequence (whole entry): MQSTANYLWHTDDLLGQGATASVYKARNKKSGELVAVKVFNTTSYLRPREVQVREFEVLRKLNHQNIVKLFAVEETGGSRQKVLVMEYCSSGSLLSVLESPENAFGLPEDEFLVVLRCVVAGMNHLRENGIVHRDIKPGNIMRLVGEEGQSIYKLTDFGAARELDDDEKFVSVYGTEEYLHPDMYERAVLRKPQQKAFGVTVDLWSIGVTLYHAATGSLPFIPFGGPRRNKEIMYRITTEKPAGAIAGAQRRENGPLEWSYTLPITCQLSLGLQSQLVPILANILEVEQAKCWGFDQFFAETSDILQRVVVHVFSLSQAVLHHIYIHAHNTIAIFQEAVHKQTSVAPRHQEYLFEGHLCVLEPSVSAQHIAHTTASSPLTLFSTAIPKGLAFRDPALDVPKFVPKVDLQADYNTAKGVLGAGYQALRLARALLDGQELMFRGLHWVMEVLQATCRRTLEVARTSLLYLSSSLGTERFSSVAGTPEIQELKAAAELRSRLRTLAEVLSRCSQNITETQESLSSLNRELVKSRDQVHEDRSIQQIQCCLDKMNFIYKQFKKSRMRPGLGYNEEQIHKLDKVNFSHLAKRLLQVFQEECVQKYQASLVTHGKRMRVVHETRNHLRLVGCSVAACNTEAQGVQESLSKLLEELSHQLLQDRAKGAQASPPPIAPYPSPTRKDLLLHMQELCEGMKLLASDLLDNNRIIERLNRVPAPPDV

[11] = biological target: T4, Inhibitor of nuclear factor kappa-B kinase subunit epsilon (Homo sapiens); settings: at 1 µM
[12] = biological target: T5, Serine/threonine-protein kinase Nek1 (Homo sapiens) (UniProt Q96PY6); settings: at 0.1 µM
T5 sequence (whole entry): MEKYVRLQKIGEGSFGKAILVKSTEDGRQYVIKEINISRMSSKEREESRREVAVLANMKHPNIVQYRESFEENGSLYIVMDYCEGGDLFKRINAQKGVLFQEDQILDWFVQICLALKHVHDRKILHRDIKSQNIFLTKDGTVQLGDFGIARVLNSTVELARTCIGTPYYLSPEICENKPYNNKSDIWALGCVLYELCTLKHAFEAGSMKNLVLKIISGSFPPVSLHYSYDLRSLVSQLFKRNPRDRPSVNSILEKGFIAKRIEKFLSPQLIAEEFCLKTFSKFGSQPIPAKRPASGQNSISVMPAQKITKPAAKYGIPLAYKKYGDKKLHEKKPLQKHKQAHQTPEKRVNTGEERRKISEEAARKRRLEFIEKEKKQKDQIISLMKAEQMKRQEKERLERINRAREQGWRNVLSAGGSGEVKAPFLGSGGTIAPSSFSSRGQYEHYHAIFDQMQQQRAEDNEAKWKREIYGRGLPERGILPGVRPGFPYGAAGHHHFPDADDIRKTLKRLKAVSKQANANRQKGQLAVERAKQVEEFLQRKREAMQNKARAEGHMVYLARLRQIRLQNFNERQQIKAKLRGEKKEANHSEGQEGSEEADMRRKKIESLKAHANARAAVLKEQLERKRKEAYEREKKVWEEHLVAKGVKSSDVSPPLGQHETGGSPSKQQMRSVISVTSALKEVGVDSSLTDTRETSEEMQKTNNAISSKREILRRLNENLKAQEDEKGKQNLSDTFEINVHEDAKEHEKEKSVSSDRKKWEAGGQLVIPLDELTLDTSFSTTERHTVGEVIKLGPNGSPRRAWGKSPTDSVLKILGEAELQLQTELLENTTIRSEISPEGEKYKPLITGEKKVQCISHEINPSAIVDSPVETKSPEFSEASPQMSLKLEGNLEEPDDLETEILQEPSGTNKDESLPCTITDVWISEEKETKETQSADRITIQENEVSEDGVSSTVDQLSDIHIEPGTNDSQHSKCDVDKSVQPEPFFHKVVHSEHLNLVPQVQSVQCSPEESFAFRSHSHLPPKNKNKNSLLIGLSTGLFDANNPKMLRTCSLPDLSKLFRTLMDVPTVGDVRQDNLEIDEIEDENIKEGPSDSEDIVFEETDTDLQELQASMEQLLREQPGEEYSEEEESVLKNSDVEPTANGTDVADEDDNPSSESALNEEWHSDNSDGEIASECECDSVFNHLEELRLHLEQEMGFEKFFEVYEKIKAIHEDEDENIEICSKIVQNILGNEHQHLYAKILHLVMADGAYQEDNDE

[13] = biological target: T5, Serine/threonine-protein kinase Nek1 (Homo sapiens); settings: at 1 µM
[14] = biological target: T6, Serine/threonine-protein kinase Nek2 (Homo sapiens) (UniProt P51955); settings: at 0.1 µM
T6 sequence (whole entry): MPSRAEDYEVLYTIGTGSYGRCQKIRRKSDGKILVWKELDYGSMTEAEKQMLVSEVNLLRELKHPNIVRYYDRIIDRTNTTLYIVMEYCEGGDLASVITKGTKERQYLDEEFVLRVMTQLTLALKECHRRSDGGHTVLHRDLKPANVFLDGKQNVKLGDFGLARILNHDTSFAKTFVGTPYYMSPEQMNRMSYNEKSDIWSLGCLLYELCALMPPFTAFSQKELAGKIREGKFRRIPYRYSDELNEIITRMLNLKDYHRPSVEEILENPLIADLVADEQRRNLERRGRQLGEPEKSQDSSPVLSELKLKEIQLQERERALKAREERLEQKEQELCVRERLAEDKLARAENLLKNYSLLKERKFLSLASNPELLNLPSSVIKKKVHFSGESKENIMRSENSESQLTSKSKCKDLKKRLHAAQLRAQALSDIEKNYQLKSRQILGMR

[15] = biological target: T6, Serine/threonine-protein kinase Nek2 (Homo sapiens); settings: at 1 µM
[16] = biological target: Serine/threonine-protein kinase Nek6 (Homo sapiens) (UniProt Q9HC98); settings: at 0.1 µM
[17] = biological target: Serine/threonine-protein kinase Nek6 (Homo sapiens) (UniProt Q9HC98); settings: at 1 µM
[18] = biological target: Serine/threonine-protein kinase Nek7 (Homo sapiens) (UniProt Q8TDX7); settings: at 0.1 µM
[19] = biological target: Serine/threonine-protein kinase Nek7 (Homo sapiens) (UniProt Q8TDX7); settings: at 1 µM
[20] = biological target: T7, Serine/threonine-protein kinase Nek9 (Homo sapiens) (UniProt Q8TD19); settings: at 0.1 µM;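 further: reported value is the mean percent inhibition of NEK9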
T7 sequence (whole entry): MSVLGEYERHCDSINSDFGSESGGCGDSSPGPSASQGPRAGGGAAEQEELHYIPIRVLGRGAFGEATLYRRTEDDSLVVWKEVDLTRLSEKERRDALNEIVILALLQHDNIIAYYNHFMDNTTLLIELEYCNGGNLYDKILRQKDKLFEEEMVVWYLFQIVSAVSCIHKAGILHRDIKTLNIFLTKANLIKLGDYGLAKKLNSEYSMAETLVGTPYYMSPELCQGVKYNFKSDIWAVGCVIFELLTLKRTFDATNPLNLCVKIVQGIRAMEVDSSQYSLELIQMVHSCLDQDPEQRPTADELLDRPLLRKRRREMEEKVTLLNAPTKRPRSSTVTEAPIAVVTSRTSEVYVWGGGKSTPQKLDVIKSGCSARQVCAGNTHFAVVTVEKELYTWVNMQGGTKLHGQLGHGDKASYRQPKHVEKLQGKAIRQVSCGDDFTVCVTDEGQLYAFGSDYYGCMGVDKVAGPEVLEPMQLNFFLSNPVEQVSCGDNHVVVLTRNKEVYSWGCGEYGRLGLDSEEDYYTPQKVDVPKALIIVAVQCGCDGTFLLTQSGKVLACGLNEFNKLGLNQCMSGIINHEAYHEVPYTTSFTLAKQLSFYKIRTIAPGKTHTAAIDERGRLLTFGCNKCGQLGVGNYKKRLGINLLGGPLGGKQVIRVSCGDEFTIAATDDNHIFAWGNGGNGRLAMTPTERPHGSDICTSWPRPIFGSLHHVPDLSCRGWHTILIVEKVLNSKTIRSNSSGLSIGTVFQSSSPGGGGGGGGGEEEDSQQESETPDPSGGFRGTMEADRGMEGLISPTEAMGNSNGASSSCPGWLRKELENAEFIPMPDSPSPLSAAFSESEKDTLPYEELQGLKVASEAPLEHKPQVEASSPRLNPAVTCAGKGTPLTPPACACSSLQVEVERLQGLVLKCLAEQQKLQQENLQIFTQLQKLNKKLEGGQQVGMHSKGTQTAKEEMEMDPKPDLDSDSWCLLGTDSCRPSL

Serine/threonine-protein kinase Nek7 (Homo sapiens), sequence (Q8TDX7 whole entry, looked up): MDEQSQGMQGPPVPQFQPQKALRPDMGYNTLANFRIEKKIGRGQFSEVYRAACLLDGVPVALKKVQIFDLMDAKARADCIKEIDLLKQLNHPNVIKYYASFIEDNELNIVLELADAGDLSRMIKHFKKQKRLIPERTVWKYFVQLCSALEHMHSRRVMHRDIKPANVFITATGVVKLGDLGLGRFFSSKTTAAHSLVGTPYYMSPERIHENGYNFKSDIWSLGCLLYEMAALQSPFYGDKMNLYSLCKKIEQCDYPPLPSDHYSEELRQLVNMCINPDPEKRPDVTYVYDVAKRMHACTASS
Casein kinase II subunit alpha (Homo sapiens), sequence (P68400 whole entry, looked up): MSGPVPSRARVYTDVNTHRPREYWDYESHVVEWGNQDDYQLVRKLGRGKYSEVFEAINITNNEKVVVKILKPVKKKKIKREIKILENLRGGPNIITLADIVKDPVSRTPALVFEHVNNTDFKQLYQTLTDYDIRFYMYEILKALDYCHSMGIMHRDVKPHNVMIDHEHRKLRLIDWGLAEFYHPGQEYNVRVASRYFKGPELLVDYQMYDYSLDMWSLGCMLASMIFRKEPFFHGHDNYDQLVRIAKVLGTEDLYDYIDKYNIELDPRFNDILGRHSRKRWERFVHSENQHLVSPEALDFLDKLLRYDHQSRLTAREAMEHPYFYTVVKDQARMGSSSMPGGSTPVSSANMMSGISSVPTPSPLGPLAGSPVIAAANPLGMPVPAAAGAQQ
Serine/threonine-protein kinase Nek6 (Homo sapiens), sequence (Q9HC98 whole entry): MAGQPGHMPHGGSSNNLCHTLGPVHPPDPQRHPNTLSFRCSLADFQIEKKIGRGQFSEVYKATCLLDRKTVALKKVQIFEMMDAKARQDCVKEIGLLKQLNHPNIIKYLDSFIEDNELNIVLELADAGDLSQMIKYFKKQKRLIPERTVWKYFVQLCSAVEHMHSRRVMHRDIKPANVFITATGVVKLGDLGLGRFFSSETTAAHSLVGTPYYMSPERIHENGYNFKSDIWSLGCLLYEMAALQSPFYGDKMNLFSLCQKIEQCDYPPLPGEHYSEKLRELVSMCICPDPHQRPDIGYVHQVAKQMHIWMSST
Sphingosine kinase 1 (Homo sapiens), sequence (Q9NYA1 whole entry): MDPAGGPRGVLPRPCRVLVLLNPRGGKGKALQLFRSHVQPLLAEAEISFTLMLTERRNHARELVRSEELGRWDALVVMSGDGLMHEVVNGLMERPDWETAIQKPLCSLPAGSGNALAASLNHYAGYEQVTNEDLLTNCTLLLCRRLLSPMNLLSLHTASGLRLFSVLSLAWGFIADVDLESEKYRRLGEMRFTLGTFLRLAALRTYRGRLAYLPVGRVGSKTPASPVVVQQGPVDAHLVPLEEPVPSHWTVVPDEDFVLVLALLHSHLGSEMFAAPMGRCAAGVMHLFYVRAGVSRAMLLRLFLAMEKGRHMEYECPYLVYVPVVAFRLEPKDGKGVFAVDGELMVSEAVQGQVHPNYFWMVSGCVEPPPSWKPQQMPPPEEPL

**Q.** Which results are given for `Fc1ccc(-c2c(-c3ccncc3)nc3n2CCS3)cc1`?
**A.** inhibition [1]: 1.66%; inhibition [2]: 0.08%; inhibition [3]: 0.64%; inhibition [4]: 2.23%; inhibition [5]: 2.3%; inhibition [6]: 7.58%; inhibition [7]: 3.05%; inhibition [8]: 2.88%; inhibition [9]: 3.75%; inhibition [10]: 4.09%; inhibition [11]: 5.11%; inhibition [12]: 2.32%; inhibition [13]: 3.2%; inhibition [14]: 2.33%; inhibition [15]: 2.6%; inhibition [16]: -0.57%; inhibition [17]: 0.48%; inhibition [18]: 3.63%; inhibition [19]: 2.47%; inhibition [20]: 5.56%
